{"source": "PubChem BioAssay AID778", "about": "(Sanford-Burnham Center for Chemical Genomics, 2007)", "note": "Out of some 96,000 compounds screened, about 20,000 (21%) were called active.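 The calls were made as follows: active = CYP2C19 inhibition above a set limit at 5 µM in the primary screen (cut at about 50% in these data); inactive = the rest.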 Not all results are given here."}
{"target": "Cytochrome P450 2C19 (Homo sapiens) (UniProt P33261)", "sequence (P33261 whole entry, looked up)": "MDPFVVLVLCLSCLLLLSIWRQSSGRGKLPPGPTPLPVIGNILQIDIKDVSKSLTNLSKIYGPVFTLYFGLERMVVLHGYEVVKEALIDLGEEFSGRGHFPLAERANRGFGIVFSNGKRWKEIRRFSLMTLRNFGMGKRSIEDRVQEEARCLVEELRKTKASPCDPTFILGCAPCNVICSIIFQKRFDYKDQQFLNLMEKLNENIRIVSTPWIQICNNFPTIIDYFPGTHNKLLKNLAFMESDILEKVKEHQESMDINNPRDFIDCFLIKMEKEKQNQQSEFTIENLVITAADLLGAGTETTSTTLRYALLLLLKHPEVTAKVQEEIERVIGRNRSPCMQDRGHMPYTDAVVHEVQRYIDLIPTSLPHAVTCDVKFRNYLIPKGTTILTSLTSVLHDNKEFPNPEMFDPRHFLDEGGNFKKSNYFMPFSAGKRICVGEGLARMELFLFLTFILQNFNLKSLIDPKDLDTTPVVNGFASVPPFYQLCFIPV", "experiment": "blockers of cytochrome P450 2C19 activity – biochemical, luminescence, ADME assay, primary screen (AID 778);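 also: plate controls were negative control wells for no effect and 2.5 mM tranylcypromine positive control for full effect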", "conditions": "CYP2C19 Supersomes, luciferin-H EGE luminescence, 30 min; at 5 µM; stronger effect = higher value"}
{"smiles": "COC(=O)CCNc1ccc2c(c1)OCCO2", "inhibition": "24.9% (inactive)"}
{"smiles": "Cn1c(=NC(=O)CSCC(=O)N2CCCCC2)sc2ccccc21", "inhibition": "73.6% (active)"}
{"smiles": "COc1ccc(OC)c(NC(=O)Cn2c(=O)oc3ccccc32)c1", "inhibition": "42.2% (inactive)"}
{"smiles": "O=C(O)CCC(=O)Nc1ccc(N2CCOCC2)cc1", "inhibition": "-9% (inactive)"}
{"smiles": "COc1ccc(-c2[nH]nc(-c3ccccc3)c2-c2nc3ccccc3[nH]2)cc1", "inhibition": "11.3% (inactive)"}
{"smiles": "COC(=O)C1=C(C)N=C2SC(C)C(=O)N2C1/C=C/c1ccccc1", "note": "(centres undefined)", "inhibition": "55.9% (active)"}
{"smiles": "CN(C)c1ccc(/C=C2\\NC(=S)N(Cc3ccccc3)C2=O)cc1", "inhibition": "57.6% (active)"}
{"smiles": "O=C(Nc1nnc(SCc2ccccc2)s1)c1ccco1", "inhibition": "2.5% (inactive)"}
{"smiles": "COc1ccccc1OCCOc1ccc(/C=N/n2cnnc2)cc1", "inhibition": "38.5% (inactive)"}
{"smiles": "Cc1cc(NC(=O)CN2CCC(O)(c3cccc(F)c3)CC2)no1", "inhibition": "34.5% (inactive)"}
{"smiles": "CCOC(=O)CCc1c(C)c(C#N)c2[nH]c3ccccc3n2c1=O", "inhibition": "27.1% (inactive)"}
{"smiles": "CCC(=O)N1CCc2cc(S(=O)(=O)NC(C(=O)N3CCc4ccccc4C3)C(C)C)ccc21", "note": "(centres undefined)", "inhibition": "4.8% (inactive)"}
{"smiles": "COc1ccc(SCc2noc(C(=O)NCC3CCCO3)c2C(=O)O)cc1", "note": "(centres undefined)", "inhibition": "11.5% (inactive)"}
{"smiles": "O=C(CSc1nnnn1-c1ccc2c(c1)CCC2)Nc1ccc2c(c1)OCCO2", "inhibition": "-2.7% (inactive)"}
{"smiles": "OC(COc1cccc(OCC(O)CN2CCCC2)c1)CN1CCCC1", "note": "(centres undefined)", "inhibition": "0.1% (inactive)"}
{"smiles": "C=CCOc1ccc(Cl)cc1CNCCCN1CCOCC1", "inhibition": "5.8% (inactive)"}
{"smiles": "COc1ccc(-n2nnnc2SCC(=O)Nc2ccccc2)cc1", "inhibition": "48.1% (inactive)"}
{"smiles": "O=C(CSc1nnnn1C1CCCC1)Nc1ccc2c(c1)OCCO2", "inhibition": "68.5% (active)"}
{"smiles": "O=C(CN1CCSCC1)N/N=C/c1ccc(F)cc1", "inhibition": "16.6% (inactive)"}
{"smiles": "O=C(NCCCN1CCN(Cc2ccccc2)CC1)C1CCN(S(=O)(=O)N2CCCC2)CC1", "inhibition": "-1.9% (inactive)"}
{"smiles": "CCn1c(=O)cc(OCC(=O)NCCCN2CCN(c3cccc(Cl)c3)CC2)c2ccccc21", "inhibition": "26.7% (inactive)"}
{"smiles": "Cc1ccc(NC(=O)N2CCC(O)(c3cccnc3)CC2)cc1", "inhibition": "2.2% (inactive)"}
{"smiles": "CCn1c(SCCC(C)C)nnc1-c1c[nH]c2ccccc12", "inhibition": "88.7% (active)"}
{"smiles": "O=C(COC(=O)c1n[nH]c2ccccc12)NCc1ccccc1", "inhibition": "76.4% (active)"}
{"smiles": "Cc1ccc(-c2nc(CS(=O)CC(=O)N3CCN(c4ncccn4)CC3)c(C)o2)cc1", "note": "(centres undefined)", "inhibition": "24.1% (inactive)"}
{"smiles": "Fc1ccc2[nH]c3c(N4CCN(Cc5ccc6c(c5)OCO6)CC4)ncnc3c2c1", "inhibition": "61.2% (active)"}
{"smiles": "CC1(C)Cc2c(sc3nc4n(c(=N)c23)CCCCC4)CO1", "inhibition": "-6.4% (inactive)"}
{"smiles": "Cc1ccc(N2CCN(c3ccc(C)cc3)C2c2ccccn2)cc1", "inhibition": "27.1% (inactive)"}
{"smiles": "CCOC(=O)C1CCc2nc3ccccc3c(=O)n21", "note": "(centres undefined)", "inhibition": "17.8% (inactive)"}
{"smiles": "CC(C)C(=O)Nc1ccc2c(c1)oc1ccccc12", "inhibition": "13.2% (inactive)"}
{"smiles": "Cc1ccc(C(=O)CS(C)(=O)=O)cc1", "inhibition": "1% (inactive)"}
{"smiles": "COC(=O)c1ccc(C(=O)Nc2cc(Cl)ccc2Cl)cc1NC(=O)c1ccccc1C", "inhibition": "4.7% (inactive)"}
{"smiles": "COc1ccc(-c2nc3n(c2Br)CCC3)cc1", "inhibition": "32.9% (inactive)"}
{"smiles": "COC(=O)c1ccccc1NC(=O)c1cncc(Br)c1", "inhibition": "30.8% (inactive)"}
{"smiles": "CC(C)(C)N1CC(c2nc3ccccc3n2Cc2ccc(F)cc2)CC1=O", "note": "(centres undefined)", "inhibition": "12.1% (inactive)"}
{"smiles": "CCCCn1nc(C(=O)N2CCc3ccccc32)c2ccccc2c1=O", "inhibition": "69.6% (active)"}
{"smiles": "Cc1ccc(C2=NN(C)c3nc4ccccc4n3C2)cc1", "inhibition": "12.8% (inactive)"}
{"smiles": "CC(CNc1ccc([N+](=O)[O-])cc1)NC(=O)c1ccccc1Br", "note": "(centres undefined)", "inhibition": "77.4% (active)"}
{"smiles": "Cc1ccc2nc(-c3ccc(SCC(=O)Nc4cc(C)on4)nc3)[nH]c2c1", "inhibition": "-9.6% (inactive)"}
{"smiles": "COc1cc(/C=N/O)cc(Br)c1OS(=O)(=O)c1ccc(C)cc1", "inhibition": "73.4% (active)"}
{"smiles": "CCOc1cc(-c2cc(-c3ccc(OC)cc3)nc(N)c2C#N)ccc1O", "inhibition": "19.9% (inactive)"}
{"smiles": "CC(=O)Nc1nonc1-c1nc2ccccc2n1Cc1ccccn1", "inhibition": "-7.6% (inactive)"}
{"smiles": "C/C(=C\\c1ccco1)C1Nc2cccc3cccc(c23)N1", "inhibition": "72.8% (active)"}
{"smiles": "CCOC(=O)c1sc(NC(=O)c2cc(S(=O)(=O)N3CCOCC3)ccc2C)nc1C", "inhibition": "35.4% (inactive)"}
{"smiles": "CCCN1CCN(CCCNC(=O)CN2C(=O)COc3ccccc32)CC1", "inhibition": "-16.5% (inactive)"}
{"smiles": "CN(C)c1ccc(NC(=S)N(CCc2ccccc2)C2CC(=O)N(c3c(Cl)cccc3Cl)C2=O)cc1", "note": "(centres undefined)", "inhibition": "13.4% (inactive)"}
{"smiles": "N#Cc1c(/N=C/N2CCCC2)oc(-c2ccccc2)c1-c1ccccc1", "inhibition": "45.7% (inactive)"}
{"smiles": "Cc1cc(C)cc(N(CC(=O)NCC2CCCO2)S(=O)(=O)c2c(C)noc2C)c1", "note": "(centres undefined)", "inhibition": "82.9% (active)"}
{"smiles": "Cc1ccc(Nc2nc(C)cc(C)c2C(N)=O)cc1", "inhibition": "7.6% (inactive)"}
{"smiles": "O=C(CCS(=O)(=O)c1cccc2nsnc12)N1CCN(c2ccccc2F)CC1", "inhibition": "45.5% (inactive)"}
{"smiles": "COc1cc(C(=O)OC(C)C(=O)NCC2CCCCC2)cc(NC(=O)c2ccco2)c1OC", "note": "(centres undefined)", "inhibition": "38.3% (inactive)"}
{"smiles": "CCCOC(=O)Nc1sc2c(c1C(=O)OCC)CCC2", "inhibition": "-7.3% (inactive)"}
{"smiles": "O=c1nc(N2CCOCC2)nc2n1CCO2", "inhibition": "1.1% (inactive)"}
{"smiles": "COc1ccc(OCCCC(=O)Nc2nnc(C3CCCO3)s2)cc1", "note": "(centres undefined)", "inhibition": "34.1% (inactive)"}
{"smiles": "CC(=O)NC1=NC(=O)CS1", "inhibition": "6% (inactive)"}
{"smiles": "Cc1cccc(-n2ncc(C#N)c2-n2cccc2)c1", "inhibition": "21.9% (inactive)"}
{"smiles": "N#CCCN(CCC#N)c1nnc(-c2ccccc2)s1", "inhibition": "29% (inactive)"}
{"smiles": "O=C1OC(c2ccc(Cl)cc2)=N/C1=C\\c1cccnc1", "inhibition": "33.1% (inactive)"}
{"smiles": "COCCOCCn1cnc2ccccc21", "inhibition": "-2.7% (inactive)"}
